Measured values: PubChem BioAssay (EPA / NIEHS)
The source made the active and inactive calls. Rule for the calls: active = hit-call score of the fitted dose curve at least 0.9, where 1 is the maximum; inactive = score below 0.9.

Assays:
Details in all cases: mRNA level, 48 h; actives raise or lower the signal
[1] = read-out: Cytochrome P450 4A22 (Homo sapiens) (UniProt Q5TCH4); assay: LTEA_HepaRG_CYP4A22: Life Technologies and Expression Analysis (LTEA) Assay for Cytochrome P450 4A22 (CYP4A22) using HepaRG (AID 2283495)
How it was run: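 Gene expression measured by qRT-PCR against three housekeeping genes (ACTB, GAPDH, POLR2A), with gain or loss fitted relative to 0.5% DMSO vehicle. HepaRG cultures received 48 h chemical treatment, top concentration 100 uM, half-log steps, duplicate wells.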

[2] = read-out: Cytochrome P450 7A1 (Homo sapiens) (UniProt P22680); assay: LTEA_HepaRG_CYP7A1: Life Technologies and Expression Analysis (LTEA) Assay for Cytochrome P450 7A1 (CYP7A1) using HepaRG (AID 2283496)
How it was run: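 Using 0.5% DMSO as vehicle and baseline, chemicals were tested in duplicate over an 8-point range from 100 uM on HepaRG cells for 48 h; qRT-PCR signals were normalised to ACTB, GAPDH and POLR2A.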

[3] = read-out: Glutathione S-Transferase (GSTA2), GSTA2 (gene 2939); assay: LTEA_HepaRG_GSTA2: Life Technologies and Expression Analysis (LTEA) Assay for Glutathione S-Transferase (GSTA2) using HepaRG (AID 2283497)
How it was run: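 qRT-PCR readout of GSTA2 transcript, normalized to three housekeeping genes, fitted bidirectionally against 0.5% DMSO baseline. Differentiated HepaRG cells received compound for 48 h at 8 concentrations (top 100 uM, half-log steps).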

[4] = read-out: Glutamate-cysteine ligase catalytic (GCLC), GCLC (gene 2729); assay: LTEA_HepaRG_GCLC: Life Technologies and Expression Analysis (LTEA) Assay for Glutamate-cysteine ligase catalytic (GCLC) using HepaRG (AID 2283498)
How it was run: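 HepaRG, 48 h exposure, 8-pt half-log series from 100 uM, 0.5% DMSO vehicle; TaqMan qRT-PCR for GCLC mRNA, housekeeping-normalized; bidirectional curve fit vs DMSO baseline.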

[5] = read-out: growth arrest and DNA damage 45 (GADD45G), GADD45G (gene 10912); assay: LTEA_HepaRG_GADD45G: Life Technologies and Expression Analysis (LTEA) Assay for growth arrest and DNA damage 45 (GADD45G) using HepaRG (AID 2283499)
How it was run: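 GADD45G transcript level by qRT-PCR (housekeeping-normalized: ACTB, GAPDH, POLR2A) after 48 h chemical treatment of a single HepaRG lot in serum-free induction medium; eight-point half-log series up to 100 uM in 0.5% DMSO, duplicates, up- or down-regulation scored.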

[6] = read-out: Glutamate-cysteine ligase regulatory (GCLM), GCLM (gene 2730); assay: LTEA_HepaRG_GCLM: Life Technologies and Expression Analysis (LTEA) Assay for Glutamate-cysteine ligase regulatory (GCLM) using HepaRG (AID 2283500)
How it was run: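 In this multiplexed HepaRG gene-expression assay, GCLM mRNA change after 48 h treatment (8 concentrations, max 100 uM) was scored against DMSO by bidirectional curve fitting.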

[7] = read-out: Glutathione S-transferase M3 (GSTM3), GSTM3 (gene 2947); assay: LTEA_HepaRG_GSTM3: Life Technologies and Expression Analysis (LTEA) Assay for Glutathione S-transferase M3 (GSTM3) using HepaRG (AID 2283501)
How it was run: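 GSTM3 transcript levels came from Fluidigm TaqMan qRT-PCR normalized to three housekeeping genes, fitted in both directions against DMSO. HepaRG cultures received chemicals for 48 h in serum-free induction medium (0.5% DMSO), 8 half-log concentrations up to 100 uM, duplicate.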

[8] = read-out: Heat shock 70 kDa protein 1 (HSPA1A), gene 3303; assay: LTEA_HepaRG_HSPA1A: Life Technologies and Expression Analysis (LTEA) Assay for Heat shock 70 kDa protein 1 (HSPA1A) using HepaRG (AID 2283502)
How it was run: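 An oxidative-stress marker readout: HepaRG cells treated 48 h in duplicate with an eight-point series (highest 100 uM) had HSPA1A mRNA quantified by TaqMan qRT-PCR. Activity was fitted in both directions using 0.5% DMSO as baseline.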

[9] = read-out: Hypoxia-inducible factor 1-alpha (Homo sapiens) (UniProt Q16665); assay: LTEA_HepaRG_HIF1A: Life Technologies and Expression Analysis (LTEA) Assay for Hypoxia-inducible factor 1 (HIF1A) Trancription factor using HepaRG (AID 2283503)
How it was run: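 Gain- or loss-of-signal HIF1A mRNA changes are fitted against a DMSO baseline. HepaRG cultures receive eight concentrations, highest 100 uM, for 48 h in serum-free induction medium with 0.5% DMSO.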

[10] = read-out: 3-Hydroxy-3-Methylglutaryl-CoA Synthase 2 (HMGCS2), HMGCS2 (gene 3158); assay: LTEA_HepaRG_HMGCS2: Life Technologies and Expression Analysis (LTEA) Assay for 3-Hydroxy-3-Methylglutaryl-CoA Synthase 2 (HMGCS2) using HepaRG (AID 2283504)
How it was run: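 Readout is HMGCS2 transcript by qRT-PCR, housekeeping-normalised (ACTB/GAPDH/POLR2A) and fitted bidirectionally against 0.5% DMSO. Differentiated HepaRG cells received chemicals 48 h, duplicate wells, eight half-log concentrations topping at 100 uM.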

HGF (gene 3082) = assay: LTEA_HepaRG_HGF: Life Technologies and Expression Analysis (LTEA) Assay for Hepatocyte Growth Facto (HGF) using HepaRG (AID 2283505)
How it was run: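 HGF transcript was quantified by TaqMan qRT-PCR against three housekeeping genes after 48 h treatment of HepaRG cells. Exposure ran in duplicate over eight half-log steps topping at 100 uM in 0.5% DMSO vehicle.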

[11] = read-out: Insulin Like Growth Factor 1 (IGF1), IGF1 (gene 3479); assay: LTEA_HepaRG_IGF1: Life Technologies and Expression Analysis (LTEA) Assay for Insulin Like Growth Factor 1 (IGF1) using HepaRG (AID 2283506)
How it was run: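 Endpoint: IGF1 mRNA change by qRT-PCR, housekeeping-normalized, fitted bidirectionally relative to 0.5% DMSO vehicle. Human HepaRG cells were treated 48 h in serum-free induction medium, eight half-log concentrations topping at 100 uM.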

[12] = read-out: Intercellular Adhesion Molecule 1 (ICAM1), ICAM1 (gene 3383); assay: LTEA_HepaRG_ICAM1: Life Technologies and Expression Analysis (LTEA) Assay for Intercellular Adhesion Molecule 1 (ICAM1) using HepaRG (AID 2283507)
How it was run: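 ICAM1 transcript levels measured by qRT-PCR, normalized to three housekeeping genes (ACTB, GAPDH, POLR2A), after 48 h chemical exposure of HepaRG cells. Duplicate eight-point half-log series from 100 uM in 0.5% DMSO; gain or loss fitted against vehicle.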

[13] = read-out: Insulin-like growth factor-binding protein 1 (IGFBP1), IGFBP1 (gene 3484); assay: LTEA_HepaRG_IGFBP1: Life Technologies and Expression Analysis (LTEA) Assay for Insulin-like growth factor-binding protein 1 (IGFBP1) using HepaRG (AID 2283508)
How it was run: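 Read-out is qRT-PCR transcript level normalized to three housekeeping genes, fitted in both directions against 0.5% DMSO. Differentiated HepaRG cells received eight half-log concentrations (top 100 uM) in duplicate for 48 h in serum-free induction medium.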

[14] = read-out: Interleukin 6 (IL6), IL6 (gene 3569); assay: LTEA_HepaRG_IL6: Life Technologies and Expression Analysis (LTEA) Assay for Interleukin 6 (IL6) using HepaRG (AID 2283509)
How it was run: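 qRT-PCR read-out of IL6 transcript, normalized to three housekeeping genes, after 48 h chemical exposure of HepaRG cells; 8-point half-log series, top 100 uM, 0.5% DMSO vehicle. Bidirectional curve fitting against DMSO baseline.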

[15] = read-out: Interleukin 6 Receptor (IL6R), IL6R (gene 3570); assay: LTEA_HepaRG_IL6R: Life Technologies and Expression Analysis (LTEA) Assay for Interleukin 6 Receptor (IL6R) using HepaRG (AID 2283510);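 for AC50: differentiated human HepaRG liver cells in serum-free induction medium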
How it was run: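 In this HepaRG screen, test chemicals act on cells for 48 h at up to 100 uM (eight half-log points, duplicate wells). IL6R expression is quantified by qRT-PCR after normalization to ACTB, GAPDH and POLR2A, with DMSO as baseline.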

[16] = read-out: Potassium channel subfamily K member 1 (KCNK1), KCNK1 (gene 3775); assay: LTEA_HepaRG_KCNK1: Life Technologies and Expression Analysis (LTEA) Assay for Potassium channel subfamily K member 1 (KCNK1) using HepaRG (AID 2283511)
How it was run: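 HepaRG, 48 h exposure, 8-pt half-log series top 100 uM, 0.5% DMSO vehicle, duplicates. Readout: KCNK1 transcript by qRT-PCR (Fluidigm array), housekeeping-normalized; bidirectional curve fit relative to DMSO baseline.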

[17] = read-out: Keratin 19 (KRT19), KRT19 (gene 3880); assay: LTEA_HepaRG_KRT19: Life Technologies and Expression Analysis (LTEA) Assay for Keratin 19 (KRT19) using HepaRG (AID 2283512)
How it was run: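 KRT19 transcript measured by TaqMan qRT-PCR, referenced to three housekeeping genes, after HepaRG cells received test chemicals for 48 h. Eight half-log concentrations, top 100 uM, 0.5% DMSO vehicle; increases and decreases both fitted.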

[18] = read-out: JUN Transcription Factor, JUN (gene 3725); assay: LTEA_HepaRG_JUN: Life Technologies and Expression Analysis (LTEA) Assay for JUN Transcription Factor using HepaRG (AID 2283513)
How it was run: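 Gene-expression endpoint: JUN mRNA (qRT-PCR, normalized to three reference genes) in HepaRG cultures treated 48 h with chemicals, duplicate wells, 100 uM maximum with half-log dilutions; bidirectional fitting relative to 0.5% DMSO.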

[19] = read-out: Lipase C (LIPC), LIPC (gene 3990); assay: LTEA_HepaRG_LIPC: Life Technologies and Expression Analysis (LTEA) Assay for Lipase C (LIPC) using HepaRG (AID 2283514)
How it was run: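 HepaRG, 48 h exposure, 8-pt half-log series from 100 uM in 0.5% DMSO, duplicates. Readout: LIPC mRNA by Fluidigm qRT-PCR, housekeeping-normalized (ACTB/GAPDH/POLR2A). Gain or loss fitted bidirectionally against DMSO baseline.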

Measured: AC50

Sequence of Hypoxia-inducible factor 1-alpha (Homo sapiens) (Q16665 whole entry, looked up): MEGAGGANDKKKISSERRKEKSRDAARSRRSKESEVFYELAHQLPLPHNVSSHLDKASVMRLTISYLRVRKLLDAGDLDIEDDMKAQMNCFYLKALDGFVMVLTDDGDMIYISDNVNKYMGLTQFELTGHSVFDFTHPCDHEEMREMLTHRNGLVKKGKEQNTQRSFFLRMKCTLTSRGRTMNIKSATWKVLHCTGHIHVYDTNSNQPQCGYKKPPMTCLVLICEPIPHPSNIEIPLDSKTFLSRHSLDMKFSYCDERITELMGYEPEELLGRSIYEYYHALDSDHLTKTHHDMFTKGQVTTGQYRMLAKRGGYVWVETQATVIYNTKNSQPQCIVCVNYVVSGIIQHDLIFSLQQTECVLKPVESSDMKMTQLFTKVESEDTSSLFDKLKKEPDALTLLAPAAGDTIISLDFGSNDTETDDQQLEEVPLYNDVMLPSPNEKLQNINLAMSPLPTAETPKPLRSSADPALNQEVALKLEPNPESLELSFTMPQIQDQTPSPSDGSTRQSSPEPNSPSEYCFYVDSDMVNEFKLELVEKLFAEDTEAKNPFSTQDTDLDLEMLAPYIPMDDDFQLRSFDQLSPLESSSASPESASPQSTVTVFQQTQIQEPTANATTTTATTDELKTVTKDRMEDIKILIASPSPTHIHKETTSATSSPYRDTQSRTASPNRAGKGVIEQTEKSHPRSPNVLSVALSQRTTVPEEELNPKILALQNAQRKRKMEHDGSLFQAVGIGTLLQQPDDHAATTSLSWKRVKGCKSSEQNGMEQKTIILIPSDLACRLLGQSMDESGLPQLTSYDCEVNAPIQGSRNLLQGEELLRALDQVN

Cc1occc1C(=O)Nc1ccc(C(=O)N2CCC(F)(F)/C(=C\C(=O)N3CCC(N4CCCCC4)CC3)c3ccccc32)cc1
inactive: [4] | [5] | [6] | [8] | [9] | HGF (gene 3082) | [12] | [16] | [18]
active: [1] 57.5 µM | [2] 17.2 µM | [3] 52 µM | [7] 31.2 µM | [10] 31.2 µM | [11] 5.3 µM | [13] 46.1 µM | [14] 51.9 µM | [15] 27.5 µM | [17] 49.6 µM | [19] 45.4 µM

CCO[Si](CCCNC(N)=O)(OCC)OCC
inactive: [1] | [2] | [3] | [4] | [5] | [6] | [7] | [8] | [9] | [10] | HGF (gene 3082) | [11] | [12] | [13] | [14] | [15] | [16] | [17] | [18] | [19]

Cc1oc2c(NC(=O)c3c(Cl)cccc3Cl)cccc2c1C(C)(C)O
inactive: [5] | [9] | [18]
active: [1] 31.5 µM | [2] 57.3 µM | [3] 38.2 µM | [4] 68.7 µM | [6] 50 µM | [7] 34.4 µM | [8] 79.6 µM | [10] 52.8 µM | HGF (gene 3082) 85.7 µM | [11] 28.6 µM | [12] 50 µM | [13] 37.8 µM | [14] 66.2 µM | [15] 23.8 µM | [16] 43.6 µM | [17] 50 µM | [19] 37.6 µM

CCN(CC)C(=O)c1cc(S(=O)(=O)Cc2ccccc2)c(N2CCC(c3ccccc3)CC2)cc1N(CC)CCN(C)C
inactive: [1] | [2] | [6] | [7] | [9] | HGF (gene 3082) | [11] | [15] | [16] | [17] | [19]
active: [3] 4.51 µM | [4] 30.7 µM | [5] 20.5 µM | [8] 24.5 µM | [10] 35.5 µM | [12] 19 µM | [13] 32.2 µM | [14] 36.3 µM | [18] 30.4 µM

O=C=NCCCCCCN=C=O
inactive: [1] | [2] | [3] | [4] | [5] | [6] | [7] | [8] | [9] | [10] | HGF (gene 3082) | [11] | [12] | [13] | [14] | [15] | [16] | [17] | [18] | [19]
